In all, about 48,000 compounds went through this assay and about 13,000 (27%) showed an effect of 50% or more. The list shows a part of the results.
Tested on: Wolbachia pipientis
Experiment: Anti-Wolbachia Cell-Based Screen
Type: functional
Parameters: scale not given: in the data most compounds retested in dose-response had high values
Details: 5 µM

SMILES | Percent Effect
Cc1nc(CN2CCC23CCN(Cc2ccco2)CC3)cs1 | 101.3%
CCSCc1ccc(C(=O)N2CCCN(CC(N)=O)CC2)cc1 | 111.3%
CCc1c(C)sc2ncnc(N3CCN(C4CCOCC4)CC3)c12 | 8.782%
CC(C)c1nccc(C2CC(=O)Nc3n[nH]c(C4CCC4)c32)n1 (stereo unspecified) | 111.7%
O=C(O)C(F)(F)F.O=S(=O)(C1CC1)N1CCc2onc(COc3ccccn3)c2C1 | -9.105%
O=C1OC2(CCNCC2)CN1CC(=O)N1CCCC1c1nccs1 (stereo unspecified) | 1.843%
COc1ccc(N(C)C(=O)c2cccc(S(C)(=O)=O)c2)cn1 | -2.349%
Cc1cnn(CC2CCCN2c2ccc(C#N)cn2)c1 (stereo unspecified) | 16.4%
CO[C@H]1CN(Cc2nc3ccccc3n2C)C[C@@]12CCCO2 | 116%
COc1ccc(F)cc1C(=O)N(C)[C@@H]1CC[C@@H](O)[C@@H]1O | 132.3%
CSCCC(=O)N1CCCC(n2ccnc2)C1 (stereo unspecified) | 98.51%
Cc1nnc(CN2CCN(C(C)c3nc(C4CC4)no3)CC2)o1 (stereo unspecified) | 96.71%
CC(c1nc(C2CC2)no1)N1CCN(Cc2cccc(F)c2F)CC1 (stereo unspecified) | 13.59%
CO[C@H]1CC[C@H]2[C@H]1OCCN2Cc1ccc(F)cc1.O=C(O)C(F)(F)F | 91.7%
CC(c1nc(C2CC2)no1)N1CCN(CCn2ccccc2=O)CC1 (stereo unspecified) | -4.377%
Cc1nc(CN)cc(N2CCC(O)(c3ccc(Cl)cc3)CC2)n1 | -14.21%
CCN1CC(C(=O)NCc2ccnc(-n3ccnc3C)c2)CC1=O (stereo unspecified) | 5.504%
Fc1cnc(N2C[C@@H]3COC[C@]3(COc3ccccn3)C2)nc1.O=C(O)C(F)(F)F.O=C(O)C(F)(F)F | 104.4%
Cc1ccc(C(=O)N(C)Cc2csc(Br)c2)c(=O)[nH]1 | 125.8%
Cc1cnn(C2CCCN(C(=O)c3ccc(N4CCCC4)nc3)C2)c1 (stereo unspecified) | 85.57%
CCn1cnnc1C1CCN(C(=O)c2cc3c(s2)CCC3)CC1 | -8.588%
O=C(Nc1cc(F)ccc1OCC1CCCO1)c1ccoc1 (stereo unspecified) | -0.8662%
COc1ccc(OC)c(S(=O)(=O)NCC2(OC)CCSC2)c1 (stereo unspecified) | -19.77%
O=C(c1cc(C2CC2)no1)N1C[C@H]2CC[C@@H]1CN(Cc1ccccn1)C2 | -3.322%
Cc1nnc(NC(=O)CN2CCCC(Cn3cncn3)C2)s1 (stereo unspecified) | -2.603%
COc1ccc(CN2CC[C@@H](O)[C@@H]2Cc2ccccc2)cc1.O=C(O)C(F)(F)F | 17.99%

SMILES | Percent Effect
Cc1nccc(-c2cccc(NCC(=O)N3CCc4sccc4C3)c2)n1 | -3.121%
COc1ccc2c(=O)n(CC3CC3)ccc2c1OC | 8.638%
Cc1cnn(CCNCc2ccc(C#N)cc2F)c1 | -2.376%
CN1C(Cn2cccn2)C[C@@H]2CN(C(=O)c3cccc(C#N)c3)CC[C@@H]21.O=C(O)C(F)(F)F.O=C(O)C(F)(F)F (stereo partly specified) | 118.1%
CCc1n[nH]c(C2CN(C(=O)CCn3ccccc3=O)CCO2)n1 (stereo unspecified) | 105.3%
CN(Cc1ccsc1)C(=O)CN1CCCC1Cn1cccn1 (stereo unspecified) | -10.05%
CCC(C)NC(=O)CCc1ccnc2ccccc12 (stereo unspecified) | 0.4358%
COCCC1(C(=O)O)CCCN(Cc2ccccc2OCCO)C1 (stereo unspecified) | -7.98%
COc1cc(-c2cnnc(NCC3CC3)n2)cc(OC)c1OC | 22.6%
COc1cc(C(C)NCc2cscn2)ccc1SC(F)F (stereo unspecified) | -37.81%
O=C(C1CCOC1)N1CCc2ncc(CNc3ccccn3)n2CC1 (stereo unspecified) | -18.08%
Cc1cc(N2CCCN(C(=O)Cc3cccnc3)CC2)ccn1 | -24.68%
COc1ccc(C2CCCCCN2Cc2cn(C)nc2C)cc1 (stereo unspecified) | 97.09%
COC(=O)NCC(=O)NCC(C)(C)c1cccc(Br)c1 | -15.07%
Cc1cc(C(=O)NC2CCN(c3ncccc3C#N)CC2)no1 | -13.19%
O=C(CC1CCc2ccccc21)NC1(C(=O)O)CCOCC1 (stereo unspecified) | -1.321%
Cc1cc(N2CCC(O)(CN(C)C(=O)CCN)C2)c2cnccc2n1 (stereo unspecified) | 98.27%
CCN(C)c1ccc(C(=O)NCCCc2ccccn2)cn1 | 1.401%
Cc1nonc1N1CCN(Cc2nc(CC3CC3)no2)CC1 | -9.131%
O=C(COCc1ccccc1Cl)N1CCCC(n2ccnc2)C1 (stereo unspecified) | 103.7%
CN(C)S(=O)(=O)N1C[C@@H]2CC[C@H](C1)N(C/C=C/c1ccc(F)cc1)C2 | 19.59%
CCC(CCN)n1ccc(C(F)(F)F)n1 (stereo unspecified) | 101%
O=C(O)C(F)(F)F.O=C(O)C(F)(F)F.c1ccc(O[C@H]2CO[C@@]3(CCN(Cc4ccc5c(c4)OCO5)C3)C2)nc1 | 2.667%
O=C(O)C(F)(F)F.O=C(c1ccccc1)N1CCS(=O)(=O)[C@@H]2CCNCC[C@@H]21 | -7.979%
O=C(NCCc1[nH]nc2c1CCCC2)C1CCCN(Cc2ccco2)C1 (stereo unspecified) | 3.369%
CN(C)CCN1CCOCC2(CCCN(C(=O)Cc3ccccc3)C2)C1.O=C(O)C(F)(F)F.O=C(O)C(F)(F)F (stereo unspecified) | -11.48%

SMILES | Percent Effect
COCc1ccccc1C(=O)N1CCCC(n2nc(C)cc2C)C1 (stereo unspecified) | 4.248%
CN(C)C(=O)CN1C[C@H]2CCN(C(=O)c3ccncc3)CC[C@H]2S1(=O)=O | 6.618%
CC(=O)N1CCCC1c1cccc(Oc2ccccc2F)n1 (stereo unspecified) | 150.9%
O=C(NCC1CN(c2ncccn2)Cc2nccn2C1)c1cccnc1.O=C(O)C(F)(F)F (stereo unspecified) | 8.129%
Cc1ccc(NC(=O)CNc2cccc3c2CCCC3)c(Br)c1 | 9.995%
Cc1ccc(CN2CC[C@@H]3[C@@H](CO[C@H]3CN(C)C)C2)o1.O=C(O)C(F)(F)F.O=C(O)C(F)(F)F | -16.8%
Cc1csc(N2CCN(Cc3cnc(C)s3)CC2C)n1 (stereo unspecified) | -7.074%
Cn1cc(C(C)(O)CNC(=O)c2cc(Br)cn2C)cn1 (stereo unspecified) | 0.5421%
CCC(CNC1CCN(C(C)=O)CC1)Oc1cccc(C)c1 (stereo unspecified) | 3.033%
O=S(=O)(c1c(Cl)nc2sccn12)N1CCC2(CCNCC2)C1 | -2.285%
CC(Cn1cc(Cl)cn1)C(=O)Nc1ccc(CN2CCCCCC2)cc1 (stereo unspecified) | 106.4%
CN(Cc1cccc(O)c1)C(=O)c1ccc(CCC(C)(C)O)cc1 | -13.77%
Cn1nc(C#N)c2c1CN(C(=O)c1ccsc1)CCC2 | -3.731%
Cc1ccccc1CCCN(C)S(C)(=O)=O | 5.397%
CN1CCC(Oc2ccc(-n3ccnc3-c3nccn3C)cc2)CC1 | 110.4%
Cc1cccc(C(=O)N2CCSCC2)c1NC(=O)c1ccsc1 | 1.507%
CCC(O)Cn1nc(-c2ccc(C(=O)O)cc2)cc1-c1cccc(F)c1 (stereo unspecified) | 112%
COCc1c(Cl)cccc1NC(=O)NCc1cccc(N(C)C)n1 | 23.29%
O=C(C1CC12CCC2)N1CCC(n2cc(-c3ccsc3)nn2)CC1 (stereo unspecified) | -51.66%
c1ccc(Cc2noc(CN3CCCCC3Cn3cccn3)n2)cc1 (stereo unspecified) | 121.7%
CCOCc1cnc2n1CCN(C(=O)c1ccoc1C)C2C (stereo unspecified) | 98.54%
CCSCc1ccnc(NC(=O)C2CCCO2)c1 (stereo unspecified) | 2.987%
CNC(=O)c1cccnc1NCCOc1ccccc1 | 11.05%
CC(C)CN1C[C@H]2CCN(c3ncccn3)CC[C@H]2S1(=O)=O.O=C(O)C(F)(F)F | -7.419%
CC(C)(C)n1ncc(NCC(O)c2ccccc2C(F)(F)F)c(Cl)c1=O (stereo unspecified) | 100.7%
O=C(C1CCOC1)N1C[C@H]2CN(c3ccccc3)C(=O)[C@H]2C1 (stereo partly specified) | 2.352%

SMILES | Percent Effect
OCCN1CCN(Cc2coc(-c3ccccc3Cl)n2)CC1 | 6.785%
c1ccc(OCCCN2CCN(c3ccc4nncn4n3)CC2)cc1 | 7.239%
CO[C@H]1[C@@H]2CC[C@H]1CN(c1nc(C)nc3ccsc13)C2 | 116.9%
Cc1ccc2c(c1)SCC(=O)N2Cc1noc(C2CC2)n1 | 92.98%
Cc1ncsc1-c1nnc(C2CCN(Cc3cccc(F)c3F)CC2)o1 | 117.8%
Cc1nc(CN(C)c2nccc(N(C)C)n2)cs1 | -6.579%
O=C(NC1CC1)c1cc(NC(=O)N2CCCC(O)C2)ccc1Cl (stereo unspecified) | -7.994%
COCCN1CCc2ncc(CN(C)C)n2CC1 | -10.98%
Cn1cnc2c1CCN(C(C(=O)N1CCCCC1)c1ccccc1)C2 (stereo unspecified) | 18.33%
CN1CCOC[C@H]1c1nc(-c2cccc(F)c2)c[nH]1 | 6.119%
CNC(=O)C1(CCCc2ccncc2)CCCN1 (stereo unspecified) | -10.96%
Cc1nc(CN2CCN(CC3CCOC3)Cc3cccnc32)cs1.O=C(O)C(F)(F)F.O=C(O)C(F)(F)F.O=C(O)C(F)(F)F (stereo unspecified) | -0.3757%
COCCNC(=O)CCC1CCN(Cc2cccc(SC)c2)CC1 | 4.456%
COC(=O)CCN1CCCC1c1ccccc1Cl (stereo unspecified) | -1.683%
CCCN(C)C(=O)c1ccc2c(c1)[nH]c(=O)n2CCOCC | -27.89%
NC(=O)N1CCCC(C(=O)NCc2ccccc2OC(F)(F)F)C1 (stereo unspecified) | 21.92%
NC(=O)CN1C(=O)CO[C@H]2CN(Cc3ccc(F)c(F)c3)C[C@H]21 | 0.7627%
O=C(NCCNc1cnccn1)c1scnc1Cl | 1.056%
CN1C(=O)CC(C(=O)O)C12CCN(Cc1ccc(Cl)cc1F)CC2 (stereo unspecified) | 5.202%
Cc1nc(S(=O)(=O)N2CCc3[nH]nc(CCC(C)C)c3C2)cn1C | 14.04%
Cc1ccc(OCCN(C)Cc2cscn2)cc1 | -7.225%
O=C(CCCOc1cccc(F)c1)N1CCCC(n2cncn2)C1 (stereo unspecified) | 133%
O=C(c1ccc2[nH]ccc2c1)N1CCCSCC1CN1CCCC1 (stereo unspecified) | 105.2%
